According to PubChem BioAssay:
Activity calls are given as the source filed them. Unless noted, no stated cut-off is given here; in the data, active means inhibition above about 42%; inactive means the rest.

tested on: not listed separately; assay: StAR promoter reporter inhibitors, counter-screen for LRH-1 inverse agonist project, cell-based, luminescence, high throughput (AID 651611; in the data active means inhibition above about 28%); conditions: StAR promoter luciferase reporter counterscreen, at 3.6 µM, active compounds read high

SMILES | inhibition
C=CCNC(=S)N/N=C/c1ccc(N(CC)Cc2ccccc2)cc1 | 11.4% (inactive)
O=C(Cn1nnc2ccccc2c1=O)Nc1ccc2c(c1)CCC2 | -34.8% (inactive)
C#Cc1cccc(Nc2nc(NCCOC)nc3ccsc23)c1 | 26.9% (inactive)
COc1ccc(/C=C2/CSC/C(=C/c3ccc(OC)c(OC)c3)C2=O)cc1OC | -4.62% (inactive)
COc1cc2c(cc1OC)CN(C(=O)c1ccc([N+](=O)[O-])o1)CC2 | 12.4% (inactive)
C/C(=N\NC(N)=S)c1ccncc1 | 6.9% (inactive)
Cc1ccc(C)c(NC(=O)CSc2nc3c(oc4ccccc43)c(=O)n2-c2ccccc2)c1 | 10.6% (inactive)
CCOc1cc(/C=N/Nc2nnc(C)n2N)ccc1O | -6% (inactive)
Cc1cc(O)c(/C=N/Nc2cccc(Cl)c2)c(=O)o1 | -0.11% (inactive)
Cn1cc(Cl)c(C(=O)OCC(=O)Nc2ccc(S(N)(=O)=O)cc2)n1 | 10.9% (inactive)
O=C(Cc1ccccc1)N/N=C/c1ccc([N+](=O)[O-])s1 | 2.21% (inactive)
COc1ccc(CCNC(=O)COC(=O)c2cc(Cl)nc(Cl)c2)cc1 | 3.74% (inactive)
C/C(=N\N1CCN(c2ccc(Cl)cc2)CC1)c1cccc([N+](=O)[O-])c1 | 12.5% (inactive)
CCCc1nnc(SCC(=O)Nc2ccc(OC)cc2)o1 | 5.23% (inactive)
Cc1ccc(S(=O)(=O)N2CCc3ccccc3CC2)cc1 | 39.2% (active)
Oc1cccc(Nc2nc(N3CCOCC3)nc(N3CCOCC3)n2)c1 | 24.7% (inactive)
CCS(=O)(=O)N1Cc2cc(C(=O)NCC3CC3)nc(-c3cccc(-c4cccnc4)c3)c2[C@@H]1CCO | 8.53% (inactive)
CCOc1ccc2c(c1)sc(N)[n+]2Cc1cc(C)cc2cccnc12 | 30.7% (active)
Cc1c(C(=O)N(Cc2ccc(F)cc2)C2CCS(=O)(=O)C2)oc2ccccc12 (stereo not drawn) | 36.8% (active)
Cc1ccc(-c2nn3c(C)nnc3s2)cc1NC(=O)c1cccs1 | 17.1% (inactive)
O=C(CSc1nnc(Cc2cccs2)n1Cc1ccco1)Nc1ccc(Cl)cc1Cl | 9.49% (inactive)
CN(CC(=O)Nc1ccc(N2CCOCC2)cc1)CC(=O)Nc1ccc(N2CCOCC2)cc1 | 4.02% (inactive)
O=C(Nc1ccccc1Cl)c1ccc([N+](=O)[O-])o1 | 29.4% (active)

biological target: Nuclear receptor subfamily 5 group A member 2 (Homo sapiens) (UniProt O00482); assay: LRH-1 (NR5A2) inverse agonists, retest, confirmation, cell-based, luminescence (AID 651613); conditions: cell-based LRH-1 luciferase reporter, inverse agonism; at 3.6 µM; active compounds read high;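 further: HEK293T cells co-transfected with LRH-1 and StAR promoter luciferase reporter; 0% = vehicle wells and 100% = parental cells lacking receptor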
Sequence (O00482 whole entry, looked up): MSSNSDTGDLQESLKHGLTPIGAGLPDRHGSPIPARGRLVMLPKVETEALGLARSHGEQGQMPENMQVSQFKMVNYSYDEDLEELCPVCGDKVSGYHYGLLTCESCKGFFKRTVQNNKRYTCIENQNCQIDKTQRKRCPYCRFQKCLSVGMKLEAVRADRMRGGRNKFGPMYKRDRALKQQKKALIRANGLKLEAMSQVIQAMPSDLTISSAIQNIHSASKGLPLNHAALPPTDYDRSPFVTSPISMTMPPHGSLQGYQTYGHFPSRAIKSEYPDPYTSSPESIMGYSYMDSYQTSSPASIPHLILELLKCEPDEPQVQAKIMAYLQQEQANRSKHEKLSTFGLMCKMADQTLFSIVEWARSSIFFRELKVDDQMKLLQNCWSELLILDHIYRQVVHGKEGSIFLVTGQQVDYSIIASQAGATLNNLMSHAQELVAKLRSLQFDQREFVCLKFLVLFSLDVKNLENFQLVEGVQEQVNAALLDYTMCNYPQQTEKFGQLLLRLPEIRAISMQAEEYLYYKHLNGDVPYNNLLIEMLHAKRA

SMILES | inhibition
COc1ccc(/C=N/n2c(SC)nnc2-c2ccccc2)c(OC)c1OC | 41.2% (active)
CC(=O)Nc1cc(-c2cccc(NS(C)(=O)=O)c2)cn2c(-c3ccccc3)cnc12 | 40.4% (inactive)
Cc1ccc(S(=O)(=O)NCc2ccncc2)cc1 | 54.7% (active)
c1ccc(-c2nc(NCc3cccnc3)c3oc4ccccc4c3n2)cc1 | 62.4% (active)
CC(C)c1cc(NC(=O)CCl)on1 | 47.4% (active)
COc1ccc(C2=Nn3c(nnc3-c3ccncc3)SC2)cc1OC | 48% (active)
CCn1c(=S)sc2c(=O)n(CC(=O)Nc3ccc(Cl)cc3)c(C)nc21 | 55.2% (active)
COc1ccc2c(c1)CCN(C(=O)CCl)C2C1C(=O)CCCC1=O (stereo not drawn) | 59% (active)
O=C(Cc1c(F)cccc1Cl)Nc1ccncc1 | 45% (active)
CC(=O)ON=C1C=CC(=C(C#N)c2ccccc2)C=C1 | 79% (active)
O=C(Nc1nnc(C2=COCCO2)o1)c1ccc([N+](=O)[O-])s1 | 49.4% (active)
CC(=O)c1ccc(NC(=O)CSc2nc3[nH]ncc3c(=O)[nH]2)cc1 | 61.5% (active)
CCCCNC(=O)COC(=O)c1c2c(nc3ccccc13)/C(=C\c1cccs1)CC2 | 34.9% (inactive)
CCCn1c2c(c(=N)c3c1CCC3)CCCC2 | 61.8% (active)
COc1ccc(S(=O)(=O)Nc2ccc(CC#N)cc2)cc1 | 31.7% (inactive)
COCCn1c(SCC(=O)Nc2ccc(C(C)=O)cc2)nnc1-c1ccco1 | 43.4% (active)
CSCc1c(C(=O)Nc2ccccc2N2CCOCC2)oc2ccccc12 | 65.9% (active)
C=CCNC(=S)N/N=C/c1ccc(N(CC)Cc2ccccc2)cc1 | 38.4% (inactive)
O=C(Cn1nnc2ccccc2c1=O)Nc1ccc2c(c1)CCC2 | 20.8% (inactive)
C#Cc1cccc(Nc2nc(NCCOC)nc3ccsc23)c1 | 47.1% (active)

SMILES | inhibition
COc1ccc(/C=C2/CSC/C(=C/c3ccc(OC)c(OC)c3)C2=O)cc1OC | 74.5% (active)
COc1cc2c(cc1OC)CN(C(=O)c1ccc([N+](=O)[O-])o1)CC2 | 65.1% (active)
C/C(=N\NC(N)=S)c1ccncc1 | 54.2% (active)
Cc1ccc(C)c(NC(=O)CSc2nc3c(oc4ccccc43)c(=O)n2-c2ccccc2)c1 | 50.3% (active)
CCOc1cc(/C=N/Nc2nnc(C)n2N)ccc1O | 18.2% (inactive)
Cc1cc(O)c(/C=N/Nc2cccc(Cl)c2)c(=O)o1 | 44.5% (active)
Cn1cc(Cl)c(C(=O)OCC(=O)Nc2ccc(S(N)(=O)=O)cc2)n1 | 55.2% (active)
O=C(Cc1ccccc1)N/N=C/c1ccc([N+](=O)[O-])s1 | 60% (active)
COc1ccc(CCNC(=O)COC(=O)c2cc(Cl)nc(Cl)c2)cc1 | 47.4% (active)
C/C(=N\N1CCN(c2ccc(Cl)cc2)CC1)c1cccc([N+](=O)[O-])c1 | 15.8% (inactive)
CCCc1nnc(SCC(=O)Nc2ccc(OC)cc2)o1 | 42.6% (active)
Cc1ccc(S(=O)(=O)N2CCc3ccccc3CC2)cc1 | 66.3% (active)
Oc1cccc(Nc2nc(N3CCOCC3)nc(N3CCOCC3)n2)c1 | 45% (active)
CCS(=O)(=O)N1Cc2cc(C(=O)NCC3CC3)nc(-c3cccc(-c4cccnc4)c3)c2[C@@H]1CCO | 47.6% (active)
CCOc1ccc2c(c1)sc(N)[n+]2Cc1cc(C)cc2cccnc12 | 56.2% (active)
Cc1c(C(=O)N(Cc2ccc(F)cc2)C2CCS(=O)(=O)C2)oc2ccccc12 (stereo not drawn) | 8.94% (inactive)
Cc1ccc(-c2nn3c(C)nnc3s2)cc1NC(=O)c1cccs1 | 67.5% (active)
O=C(CSc1nnc(Cc2cccs2)n1Cc1ccco1)Nc1ccc(Cl)cc1Cl | 51.8% (active)
CN(CC(=O)Nc1ccc(N2CCOCC2)cc1)CC(=O)Nc1ccc(N2CCOCC2)cc1 | 52.1% (active)
O=C(Nc1ccccc1Cl)c1ccc([N+](=O)[O-])o1 | 63.9% (active)
